# Where “and” joins values, the source holds several entries; their conditions need not be identical. Identical values can stand only once. Among all 16,000 compounds or so, about 2,600 (16%) were called active. Roughly 20% stayed inconclusive and do not appear here. Only a sample is shown. A number with no mark means an inactive call. Calls follow the shape of the dose curve; as a rule, active = well fitted curve in the direction sought with a large enough effect; inconclusive = small, poorly fitted or top-dose-only effect, or effect the other way; inactive = no such curve, though single readings can be large or run the other way.
# Molecular target: Cytochrome P450 2D6 (Homo sapiens) (UniProt P10635)
# Assay: Cytochrome panel assay with activity outcomes
# Settings: recombinant CYP, pro-luciferin dealkylation, luminescence, p450-cyp2d6; series mostly up to 57.1 µM; activity, negative = inhibition: at the top concentration
# % is scaled to controls: 0 for no effect and ±100 for the full control effect.
# Cytochrome P450 2D6 (Homo sapiens), sequence (P10635 whole entry, looked up): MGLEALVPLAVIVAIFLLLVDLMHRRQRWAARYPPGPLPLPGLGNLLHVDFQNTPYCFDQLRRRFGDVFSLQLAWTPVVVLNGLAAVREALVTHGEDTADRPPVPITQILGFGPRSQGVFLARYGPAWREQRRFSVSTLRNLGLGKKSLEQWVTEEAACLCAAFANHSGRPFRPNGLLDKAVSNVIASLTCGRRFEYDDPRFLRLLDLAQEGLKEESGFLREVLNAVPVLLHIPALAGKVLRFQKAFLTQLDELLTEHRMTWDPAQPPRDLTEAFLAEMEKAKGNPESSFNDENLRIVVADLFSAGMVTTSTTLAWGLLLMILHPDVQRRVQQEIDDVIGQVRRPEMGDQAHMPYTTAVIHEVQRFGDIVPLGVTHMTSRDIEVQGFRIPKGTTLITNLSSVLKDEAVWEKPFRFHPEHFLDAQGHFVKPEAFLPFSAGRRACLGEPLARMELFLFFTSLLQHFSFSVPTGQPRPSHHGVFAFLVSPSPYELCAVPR
Structure (SMILES),"activity, negative = inhibition",AC50
CC(=O)N1CCC[C@@]2(CCN(Cc3nccs3)C2)C1,2.01%,–
O=C(c1cccc(F)c1)N1CCC2(CC1)CN(Cc1ccccc1)C2,–,5.01 µM (active)
COc1ccc(-n2c(=O)c(-c3cccs3)nc3cnc(N4CCN(C)CC4)nc32)cc1,0.52%,–
C[C@@H](C(=O)O)c1ccc(C[C@@H]2CCCC2=O)cc1,17.2%,–
Cc1ccccc1-c1cncnc1NCc1ccccc1,–,12.6 µM (active)
CCN1C(=O)[C@H]2[C@H]3[C@H](O)[C@H](O)C/C(=N/NC(=O)OCc4ccccc4)[C@H]3CC[C@@H]2C1=O,1.32% [at 11.4 µM],–
COc1ccc(NC(=O)N2CCC3(CC2)CCN(C(=O)c2cnccn2)CC3)cc1,-1.61%,–
COc1ccc2nc(N3C(=O)CC(Cc4ccc(Cl)cc4)C3=O)sc2c1 (centres undefined),-13.6%,–
COc1ccc(Oc2ncc3nc(C)c(=O)n(C[C@H]4CCCO4)c3n2)cc1,-9.23%,–
CCCC(=O)NNC(=O)Nc1ccccc1,0.27%,–
COc1ccc([N+](=O)[O-])cc1N(CC(O)CN(CC(C)C)CC(C)C)S(=O)(=O)c1ccccc1 (centres undefined),–,0.398 µM (active)
C(/C=C\c1ccccc1)=Nc1ccc2c(c1)Cc1ccccc1-2,-10.4% [at 11.4 µM],–
CN(C)Cc1ccccc1-c1cc(NCc2cccs2)ncn1,–,2 µM (active)
O=C(COc1ccccc1Cl)Nc1cc(Cl)ccc1Oc1ccccc1,-7.9%,–
C=CCNC(=O)c1ccc(-c2nc(-c3ccc(Cl)c(Cl)c3)cs2)cc1,9.43%,–
COc1ccc(NC(=O)/C(=C\c2cc(OC)c(OC)cc2[N+](=O)[O-])NC(=O)c2ccccc2)cc1,2.06%,–
Cc1cc(CSc2ccccc2)ccc1NC(=O)COc1ccccc1,-20.7%,–
Cc1c(C#N)c(=O)oc2ccc3ccccc3c12,-1.06%,–
Cc1nc(S(=O)(=O)NC2CCCCC2)c(C#N)c(C)c1Cl,-9.51%,–
NCS(=O)(=O)O,6.1% [at 11.4 µM],–
Cc1nn(CC(=O)NCCN2CCOCC2)c(C)c1[N+](=O)[O-],0.91%,–
Cc1ccc(S(=O)(=O)CC(O)CN2CCCC2=O)cc1 (centres undefined),-5.29%,–
OC[C@@H]1O[C@@H](n2cnc3c(NC4CCCCC4)ncnc32)[C@@H](O)[C@H]1O,-1.5%,–
COc1ccccc1CNc1ncnc2ccc(-c3ccc4c(c3)OCO4)cc12,–,0.794 µM (active)
CC(C)CCOc1ccc(NC(=O)C2OC3OC(C)(C)OC3C3OC(C)(C)OC23)cc1 (centres undefined),0.481%,–

Structure (SMILES),"activity, negative = inhibition",AC50
CC(=O)c1cc(C#N)c(Oc2ccc(F)cc2)nc1C,8.22%,–
CCOc1ccc(-c2c[n+](=O)c3c(n2[O-])CCCC3)c(OCC)c1,-13.5%,–
COC(=O)CCC(=O)Nc1cccc2ccccc12,–,inactive
CCCC(CCC)C(=O)NNc1cc(=O)c2c(=O)n(C)c(=O)n(C)c2[nH]1,-14.7%,–
CN=C(NC#N)Nc1ccc(C2=NNC(=O)C[C@@H]2C)cc1,-20.2%,–
CN1CCN(NC(=O)CN2C(=O)/C(=C/c3c(Cl)cccc3Cl)SC2=S)CC1,-9.02%,–
CC(=O)Nc1ccc(Cc2ccc3[nH]c(=O)cc(C)c3c2)cc1,2.4% [at 11.4 µM],–
Cc1noc(NS(=O)(=O)c2ccc(NC(=O)c3ccc(Br)o3)cc2)c1C,0.162%,–
C#CCSc1nnc(-c2sc(-c3ccccc3)nc2C)n1C,–,6.31 µM (active)
C[C@@H](C(=O)Nc1ccc2ccccc2c1)[C@@H]1C[C@@]1(C)[C@@H](NS(=O)(=O)c1ccc2ccccc2c1)c1ccccc1,-9.37%,–
Nc1ncnc2c1ncn2C[C@@H](O)C(=O)O,10.9% [at 11.4 µM],–
CCCCNC(=O)CCn1c(=S)[nH]c2cc3c(cc2c1=O)OCO3,-7.86%,–
COc1ccc(OCc2nnc(SCC(=O)O)n2N)cc1,0.675%,–
CCn1c(CCNC(=O)c2ccc(Cl)cc2Cl)n[nH]c1=S,-18.4%,–
Cc1ccc(CSc2nnc3c(n2)OC2(Nc4ccccc4-3)C(=O)Nc3ccc(F)cc32)cc1 (centres undefined),–,25.1 µM (active)
Cc1nc2cnc(N(C)C)nc2n(Cc2ccc(F)cc2)c1=O,-8.58%,–
N#Cc1cc(-c2ccc(Cl)cc2)cnc1Sc1ccccc1,0.543%,–
CC(c1ccccc1C(O)c1ccccc1)N(C)C (centres undefined),-28.5%,–
CCNc1ncc2nc(-c3ccccc3)c(=O)n(CCOC)c2n1,–,3.16 µM (active)
COc1ccc(/C=N/NC(=O)c2cccc([N+](=O)[O-])c2)cc1OS(=O)(=O)c1ccc(C)cc1,-3.23%,–
COc1ccc(N(C(=O)COc2ccccc2OC)S(=O)(=O)c2ccc(C)cc2)cc1,-20.5%,–
c1ccc(CCc2nc(-c3ccccc3)no2)cc1,-18.9%,–
Cc1nc(NC(=O)c2ccco2)sc1-c1csc(Nc2ccc(Cl)cc2Cl)n1,-25.3%,–
COc1ccc(C(=O)Nc2ccc3c(c2)nc(CN2CCN(C(C)=O)CC2)n3C)cc1,-2.59%,–
CC(C)(C)c1ccc(-c2nnc(SCc3ccc(Cl)cc3)n2-c2cccc(C(F)(F)F)c2)cc1,7.38% [at 11.4 µM],–

Structure (SMILES),"activity, negative = inhibition",AC50
CO[C@@H](NC(N)=O)C(=O)O,2.43% [at 11.4 µM],–
Cc1cccc(C)c1NC(=O)CS(=O)CC(=O)Nc1ccc(F)cc1F (centres undefined),-20.9%,–
COCCn1c(=O)c(-c2cccs2)nc2cnc(N(C)C)nc21,15.9%,–
O=C(O)c1ccc(SSc2ccc(C(=O)O)cn2)nc1,-10.6% [at 11.4 µM],–
COCCNc1ccnc(-c2ccccc2C(F)(F)F)n1,2.1%,–
O=C(c1cnccn1)N1CCC[C@@]2(CCN(Cc3ccncc3)C2)C1,-14.8%,–
O=S(=O)(c1cccc2cnccc12)N1CCNCC1,-11.8%,–
COC(=O)C/C=C\[C@@H](C)[C@@H](/C=N\O[C@@H](C)c1cn([C@H]2COC[C@H]2O)nn1)OC,15.1% [at 11.4 µM],–
COC(=O)C1=C(C)NC(=O)NC1c1ccsc1 (centres undefined),9.49%,–
OC(Cc1nc2ccccc2[nH]1)c1ccccc1Cl (centres undefined),–,1.12 µM (active)
Cc1cccc(-n2c(Cn3nc(C)c([N+](=O)[O-])c3C)n[nH]c2=S)c1,3.45%,–
CS(=O)(=O)Nc1cccc(-c2nccc(-n3ccnc3)n2)c1,–,12.6 µM (active)
CCOC(=O)C1CCCN(C(=O)c2sc3nc(-c4ccc(OC)cc4)cn3c2C)C1 (centres undefined),1.59%,–
Cc1cccc(N(CC(=O)N2CCOCC2)S(C)(=O)=O)c1,6.15%,–
CC(C)(C)c1ccc(C(=O)NCc2ccc(Cl)cc2)cc1,23.5%,–
CCn1c(SCc2ccc(C#N)cc2)nnc1-c1ccc(S(=O)(=O)N2CCCCC2)cc1,7.38%,–
OC[C@@H]1O[C@H](O)[C@@H](Cl)[C@H](O)[C@@H]1O,5.2%,–
CCN(CC)[C@@H](C)CN1c2ccccc2Sc2ccccc21,–,0.158 µM (active)
Cc1ccc(Nc2c([N+](=O)[O-])ccc3c2=NC2(CCCCC2)N=3)cc1,–,25.1 µM (active)
O=C(c1ccncc1)N1CCC2(CCCN(C(c3ccccc3)c3ccccc3)C2)CC1,–,0.0398 µM (active)
O=C(COC(=O)c1cccnc1Cl)c1ccccc1,-6.36%,–
CN1CCN(c2ncc3nc(-c4cccc(C#N)c4)c(=O)n(CCC#N)c3n2)CC1,2.23%,–
c1ccc2c(CC3=NCCN3)cccc2c1,–,7.94 µM (active)
CCCCSc1nnc(-c2ccc(C)cc2)n1C,-29.4%,–
COC(=O)c1ccc(NC(=S)NC2CCCCC2)cc1,–,15.8 µM (active)

Structure (SMILES),"activity, negative = inhibition",AC50
O=C(Nc1cccc(F)c1)N1CCCC2(CCN(C(=O)c3cnccn3)CC2)C1,0.953%,–
Cc1oc(-c2cccc(Cl)c2)[n+]([O-])c1C,-3.1%,–
COC(=O)N1CCC2(CC1)CCN(c1ccccc1)CC2,-15.3%,–
CCOc1cc(/C=N/NC(=O)c2cc(C)[nH]n2)ccc1OC(=O)c1ccc([N+](=O)[O-])cc1,-2.27%,–
Cc1nc(-c2cccnc2)sc1C(=O)Nc1ccc(F)cc1F,-13.3%,–
O=C(O)CSc1ccn(Cc2ccccc2)c1,9% [at 11.4 µM],–
COc1ccc2[nH]cc(CCNc3ccnc(-c4ccc5c(c4)OCO5)n3)c2c1,–,7.94 µM (active)
Nc1ncnc2c1cnn2-c1ccccc1,8.69%,–
N#C[C@@H](N=Nc1ccccc1C(=O)O)C(N)=O,-0.182% [at 11.4 µM],–
CC(=O)Nc1ccc2c(c1)/C(=C/c1ccc([N+](C)(C)C)cc1)c1ccccc1-2,-4.76% [at 11.4 µM],–
COc1ccccc1N1CCN(CCCCNC(=O)c2ccc3ccccc3c2)CC1,–,3.16 µM (active) and 3.98 µM (active)
Cc1noc(C)c1C(=O)N1CCC2(CC1)CN(c1ncccn1)C2,4.38%,–
Cc1ccc(S(=O)(=O)N[C@H]2COC(=O)[C@@H](C)COC(=O)[C@H](C)NC(=O)C/C=C\[C@H]2C)cc1,-1.17% [at 11.4 µM],–
c1ccc([C@H](CCN2CCCC2)c2ccccn2)cc1,12% [at 11.4 µM],–
CCOc1c(OC(C)=O)ccc(/C=C/c2ccc3cccc(OC(C)=O)c3n2)c1[N+](=O)[O-],–,10 µM (active)
CC(=O)OC[C@@H]1O[C@@H](O/N=C2/C[C@@H](O)[C@@H](O)[C@@H]3[C@@H]4C(=O)N(C(C)(C)C)C(=O)[C@H]4CC[C@H]23)[C@H](OC(C)=O)[C@H](OC(C)=O)[C@@H]1OC(C)=O,3.1% [at 11.4 µM],–
CCC(NC(=O)c1ccccc1NC(=O)c1ccco1)C(=O)NC1CCCCC1 (centres undefined),2.82%,–
CCOc1c2ccc(C(=O)NCCCCc3ccccc3)cc2nn1C,–,0.282 µM (active)
c1ccc2c3c([nH]c2c1)[C@@H]1[C@H]2CC[C@H]([C@H]4CCCN[C@H]42)N1CC3,–,7.94 µM (active)
NNCCc1ccccc1,–,6.31 µM (active) and 2.51 µM (active)
C=CCn1c(SCc2ccc3c(c2)OCO3)nc2scc(-c3ccco3)c2c1=O,-7.87%,–
N=C(N)SCCCN,-11.8% [at 11.4 µM],–
O=C1[C@H]2[C@H]3[C@H](O)[C@H](O)C/C(=N/OC[C@@H](O)COCc4ccco4)[C@H]3CC[C@@H]2C(=O)N1C[C@@H]1CCCO1,14.8% [at 11.4 µM],–
CCOc1ccc(OCCOc2ncnc3ccccc23)cc1,-9.19%,–

# From PubChem BioAssay AID1851 (National Center for Advancing Translational Sciences (NCATS), 2009)
